Assay outcomes deposited in PubChem BioAssay by National Center for Advancing Translational Sciences (NCATS).
Vaccinia mCherry: inhibitors of vaccinia virus infection (mCherry reporter signal); Vaccinia virus mCherry reporter infection, fluorescence; Potency, µM (highest dose often 36.5 µM), for the others: top-dose activity change, negative = inhibition, hits mostly inhibitors; 0.63% of 310,000 active; AID 720579; calls by dose curve; tested in A549 cells; also: nearly all actives have a fitted effect of over 35% in size
Vaccinia Venus: inhibitors of vaccinia virus (Venus reporter); Vaccinia virus Venus reporter expression, fluorescence; AID 720580; Potency, µM (top dose mostly 36.5 µM), inactives show top-dose activity change, negative = inhibition, most hits filed as inhibitors; 0.46% of 330,000 active; calls by dose curve; tested in A549 cells; also: nearly all actives have a fitted effect of over 30% in size
HCV inh: inhibitors of hepatitis C virus infection | Huh7.5.1 HCVcc-Cre infection, luciferase reporter, 44 h | Potency, µM (top dose mostly 41.8 µM), inactives show at the highest dose activity change, negative = inhibition, actives largely listed as inhibitors | 3.4% of 340,000 active | AID 651820; active = well fitted inhibition curve with a large enough effect; inconclusive = small, poorly fitted or top-dose-only effect, or another doubt; inactive = no such curve, though single readings can be large or run the other way
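Cells (1,000/well) were plated 4 h before compound, then infected with HCVcc-Cre virus (~0.5 moi). After 44 h further culture, infection was read as luciferase luminescence following a 15 min substrate incubation at room temperature.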
Marburg entry inh: inhibitors of Marburg virus binding or cell entry. Marburg virus pseudotyped entry inhibition, cell reporter. Potency, µM (doses to about 37.8 µM), without a hit: at the top dose activity change, negative = inhibition, usual class: inhibitors. 1.8% of 300,000 active. AID 540276; calls by dose curve; tested in HEK293 cells
Lassa entry inh: blocks Lassa virus binding to or entry into cells; Lassa virus pseudotype entry inhibition, cell reporter; Potency, µM (highest dose often 37.9 µM), for inactives: top-dose activity change, negative = inhibition, most hits filed as inhibitors; 1.2% of 300,000 active; AID 540256; calls by dose curve; tested in HEK293 cells; also: nearly all actives have a fitted effect of over 50% in size
An asterisk follows results filed as active; i = inactive; u = inconclusive; x = no result shown; [ ] = another dose, or the depositor's remark. Sampled rows, rich in hits. Any-hit rate of the full collection: about 4.6%. % is scaled to controls: 0 for no effect and ±100 for the full control effect; potency is read from the fitted curve at half-maximal effect.

SMILES	Vaccinia mCherry	Vaccinia Venus	HCV inh	Marburg entry inh	Lassa entry inh
Cc1cccc(Nc2cc(C)c3c(O)cccc3n2)c1C	14.1µM*	u	u	u	u
Cc1ncc2c(c1CNS(=O)(=O)N(C)C)CCN(C(=O)c1ccc(F)cc1Cl)C2	-11.2%	-7.4%	x	x	x
CCOc1ccc(Oc2nc(Nc3ccc(C)cc3)nc(N(C)C)n2)nn1	-21.8%	-27.7%	11.2µM*	u	-7.7%
N=c1cc(C2(O)CCCCC2)n2c(nc3ccccc32)s1	x	x	-4.7%	5.8µM*	10.3µM*
Cc1cc(NC(=O)C(C)(C)Oc2ccc(Cl)cc2)cc(-c2nc3ncccc3o2)c1O	-7.9%	-4.2%	x	2.7%[46.1 µM]	10.3%[46.1 µM]
Cc1cccc(NC(=O)[C@H](Cc2c[nH]c3ccccc23)NC(=O)[C@@H]2Cc3ccccc3CN2)c1	11.2µM*	32.9%	3.98µM*	x	x
Cc1ccc(NC(=O)CSc2nncn3c2cc2sccc23)cc1F	-23.2%	-13.7%	x	x	-1.3%[46.1 µM]
COCc1c(C(=O)N2CCC(N3CCCCC3)CC2)cnn1-c1ncc(C)c(-c2cccs2)n1	-10.7%	1.1%	x	x	x
O=CNc1ccc(/C=C/c2ccnc3ccccc23)cc1	-7.7%	-11.7%	x	x	x
Oc1cccc(-c2nc3ccccc3s2)c1	x	-20.3%	u	7.08µM*	u
CO/N=C/C(C#N)=C/c1ccc(OC)c(OC)c1	i	-9.7%	u	-6.5%[46.1 µM]	1.9%[46.1 µM]
CCc1nnc(N/N=C/c2ccccc2Cl)n1N	u	u	1.0%	4.4%	u
C=CCNc1nc(-c2cccc(OC)c2O)nc2ccccc12	x	x	15.8µM*	-28.5%	7.1%
O=C(Nc1cccnc1)c1ccc(Cl)c(S(=O)(=O)N2CCCCC2)c1	i	-17.5%	u	2.8%[46.1 µM]	-1.7%[46.1 µM]
Cc1cc(CNC(=O)COc2ccccc2F)c2ccccc2n1	x	x	25.1µM*	u	-19.0%
O=C1[C@H](Cc2ccccc2)NC/C=C\C[C@H](c2ccc(Cl)cc2)N1Cc1ccc(Cl)cc1	-3.3%	-21.1%	x	x	x
Cc1ccc(CNC(=O)c2cc3c(s2)-c2ccc(Cl)cc2SC3)cc1	-6.2%	-11.0%	x	9.2%[46.1 µM]	u
O=C(Nc1c(F)cccc1F)c1cnc(N2CCN(c3ccccn3)CC2)c2ccccc12	x	x	12.6µM*	u	u
CCOC(=O)C1=C(Cc2ccc(F)cc2)C(=O)c2ccccc2C1=O	x	x	7.94µM*	u	u
CC(=O)c1cccc(NC(=O)COc2ccc3oc(=O)cc(C)c3c2)c1	-11.6%	-5.3%	15.8µM*	x	x
CCC(=O)N1c2ccccc2CC1C(=O)NCc1cccc(C)c1 (centres undefined)	-1.7%	5.8%	x	x	-17.7%[46.1 µM]
O=C(c1cccc(Cl)c1)N(Cc1cccc(F)c1)C1CCS(=O)(=O)C1 (centres undefined)	-7.0%	-9.4%	x	1.4%[46.1 µM]	-0.9%[46.1 µM]
C[C@@H]1CN(C2CCN(C(=O)c3ccccc3)CC2)C[C@H](C)O1	x	x	x	0.0%	x
CC(C)(C)NC(=O)C(c1ccc(O)cc1)N(Cc1ccccc1)C(=O)CCC(=O)Nc1nccs1 (centres undefined)	-11.1%	-11.4%	25.5%	-28.1%[46.1 µM]	-10.4%
COc1cccc(-c2nc(NCc3ccco3)c3ccccc3n2)c1O	-29.7%	u	u	16.9%	u
SMILES	Vaccinia mCherry	Vaccinia Venus	HCV inh	Marburg entry inh	Lassa entry inh
Cn1c(Sc2ccccc2Cl)c(C=O)c2ccccc21	-24.9%	-14.6%	3.3%	-5.7%	-24.8%
O=C1CC(=C(c2ccccc2)c2ccccc2)C(=O)N1CCCCN1CCN(c2ccccc2)CC1	x	u	1µM*	u	u
O=C(c1cc(-c2ccc(Cl)cc2)n[nH]1)N1CCN(S(=O)(=O)c2ccc(Br)s2)CC1	11.2µM*	u	x	x	u
COc1ccccc1N1CCN(Cc2cc(Br)c(O)c3ncccc23)CC1	u	u	3.98µM*	4.7%	x
Cc1ccc(-c2nnn(CC(=O)NC3CCN(Cc4ccccc4)CC3)n2)cc1	x	x	22.4µM*	u	5.7%
CCCc1cc(=O)oc2c(C)c(OCC(=O)NC3CC(C)(C)NC(C)(C)C3)ccc12	i	u	u	u	-25.0%[46.1 µM]
CSc1ccc(/C=N/NC(=O)c2ccc(C)c(C)c2)cc1	-11.7%	-20.3%	-16.1%	-18.7%	u
CCOc1c(Br)cc(CNc2ccc3c(c2)OCCO3)cc1OC	u	u	u	u	-7.0%
Cc1ccccc1Cn1c(SCc2ccc(C(=O)NCCc3ccccc3)cc2)nc2ccncc21	u	-27.9%	x	-29.9%[46.1 µM]	x
Cc1cc(C)cc(NC(=O)[C@H](NC(=O)[C@@H]2Cc3ccccc3CN2)c2ccccc2)c1	-20.4%	-11.1%	-20.1%	1.41µM*	29.7%[46.1 µM]
CCN1CCCC1CNC(=O)c1ccc2c(c1)N(Cc1ccccc1F)C(=O)c1ccccc1S2(=O)=O (centres undefined)	x	x	10µM*	x	x
O=C(Nc1ccc(N2CCCCC2)cc1)c1ccc([N+](=O)[O-])o1	u	-24.0%	u	u	u
COC(=O)[C@@H]1CCCN1C(=O)c1c(OC)cc(=O)n2c1CCN(Cc1ccc3c(c1)CCO3)CC2	-8.4%	2.1%	x	x	x
CC(=O)NC(=C(Cl)Cl)S(=O)(=O)c1ccccc1	7.94µM*	8.91µM*	u	10µM*	u
COc1ccc(-n2nc3c(N4CCC(C(=O)NCC(C)c5ccccc5)CC4)nnc(C)c3c2C)cc1 (centres undefined)	u	u	11.2µM*	x	x
O=C(Nc1ccccc1)C1=C[C@@H](C2CCCCC2)C[C@@H](OCCCCO)O1	i	-21.6%	0.316µM*	x	x
CC(=O)c1c(C)[nH]c(C(=O)CSc2ccc(F)cc2)c1C	i	-18.8%	12.6µM*	u	u
Brc1ccc2c(ccc[n+]2CCc2ccccc2)c1	-2.9%	-14.4%	x	x	x
COc1ccc(C2NC(=O)N(C)C3=C2C(=O)N(c2ccc(F)cc2)C3)cc1 (centres undefined)	2.5%	1.8%	x	x	u
CC1(C)Oc2ccc3ccc(=O)oc3c2/C(=C/NC2CCCCC2)C1=O	u	-21.1%	10µM*	u	u
CC1CCC(NC(=O)C2c3ccccc3C(=O)N2Cc2cccs2)CC1 (centres undefined)	i	-10.2%	-17.3%	-13.7%	3.55µM*
COc1ccccc1-c1c(C)nn2c(N3CCC(C(N)=O)CC3)cc(C)nc12	i	-19.9%	2.2%	x	x
c1ccc(Oc2nc(-c3ccccn3)nc3ccccc23)cc1	u	u	7.94µM*	u	u
Cc1ccc(CN2CCC(CNc3ncnc4onc(-c5ccc(F)cc5)c34)CC2)cc1	-19.1%	-11.7%	x	x	-28.7%[46.1 µM]
COc1cc(F)ccc1CN1CCC(C(=O)Nc2ccc(Oc3ccccc3)nc2)CC1	i	-21.5%	10µM*	u	u
CSc1nc(N2CCOCC2)c2ccccc2n1	u	-6.7%	10µM*	2.7%	-2.6%
